Measurements published in PubChem BioAssay AID1159580 (chemical genetic matrix, 2015).
The campaign covered roughly 5,500 compounds. About 2,000 (36%) were called active. Inconclusive results (about 18%) are left out. No stated cut-off is given here; in the data, active means normalized growth mostly below about 0.91 (no sharp cut-off); inconclusive means no clear call, values can overlap the other calls; inactive means mostly above about 0.92. Some of the results follow.

Test: chemical genetic growth profiling, strain panel (AID 1159580);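 further: tested at 20 µM; growth read once vehicle control cultures reached saturation at 30 °C; 1 = growth at the plate median or of vehicle wells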
Conditions: growth OD

Measured: normalized growth

COc1cc2c(cc1OC)C(=O)OC2
inactive: S. cerevisiae deletion strains, locus YJR075W, strain HOC1, stronger effect = lower value 1.01 | S. cerevisiae deletion strains, locus YKL009W, strain mrt4, stronger effect = lower value 1.05 | S. cerevisiae deletion strains, locus YKL068W, stronger effect = lower value 1 | S. cerevisiae deletion strains, locus YKL085W, strain MDH1 (second series), stronger effect = lower value 1.01 | S. cerevisiae deletion strains, locus YKL085W, strain MDH1, stronger effect = lower value 1.01 | S. cerevisiae deletion strains, locus YKL160W, strain elf1, stronger effect = lower value 0.994 | S. cerevisiae deletion strains, locus YKL190W, strain CNB1, stronger effect = lower value 1 | S. cerevisiae deletion strains, locus YKR001C, strain vps1, stronger effect = lower value 1.01 | S. cerevisiae deletion strains, locus YKR026C, strain gcn3, stronger effect = lower value 0.992 | S. cerevisiae deletion strains, locus YKR091W, strain srl3, stronger effect = lower value 0.996 | S. cerevisiae deletion strains, locus YLL001W, strain dnm1, stronger effect = lower value 0.996 | S. cerevisiae deletion strains, locus YLL026W, stronger effect = lower value 0.991 | S. cerevisiae deletion strains, locus YLL041C, strain sdh2, stronger effect = lower value 1 | S. cerevisiae deletion strains, locus YLR027C, strain aat2, stronger effect = lower value 1 | S. cerevisiae deletion strains, locus YLR039C, strain RIC1, stronger effect = lower value 1.02 | S. cerevisiae deletion strains, locus YLR058C, strain SHM2, stronger effect = lower value 1.01 | S. cerevisiae deletion strains, locus YLR102C, strain apc9, stronger effect = lower value 1 | S. cerevisiae deletion strains, locus YLR113W, strain HOG1, stronger effect = lower value 0.971 | S. cerevisiae deletion strains, locus YLR221C, strain rsa3, stronger effect = lower value 1.01 | S. cerevisiae deletion strains, locus YLR258W, strain gsy2, stronger effect = lower value 0.992 | S. cerevisiae deletion strains, locus YLR262C, strain YPT6 (second series), stronger effect = lower value 1.02 | S. cerevisiae deletion strains, locus YLR262C, strain YPT6, stronger effect = lower value 1.02 | S. cerevisiae deletion strains, locus YLR268W, strain sec22, stronger effect = lower value 0.979 | S. cerevisiae deletion strains, locus YLR320W, strain mms22, stronger effect = lower value 0.995 | S. cerevisiae deletion strains, locus YLR330W, strain CHS5, stronger effect = lower value 1.01 | S. cerevisiae deletion strains, locus YLR342W, strain FKS1 (second series), stronger effect = lower value 1.07 | S. cerevisiae deletion strains, locus YLR342W, strain FKS1, stronger effect = lower value 0.999 | S. cerevisiae deletion strains, locus YLR357W, strain rsc2, stronger effect = lower value 0.96 | S. cerevisiae deletion strains, locus YLR370C, strain arc18, stronger effect = lower value 0.997 | S. cerevisiae deletion strains, locus YLR371W, strain rom2, stronger effect = lower value 1.01 | S. cerevisiae deletion strains, locus YLR384C, strain iki3, stronger effect = lower value 0.988 | S. cerevisiae deletion strains, locus YLR418C, strain cdc73, stronger effect = lower value 0.925 | S. cerevisiae deletion strains, locus YML016C, strain PPZ1, stronger effect = lower value 1 | S. cerevisiae deletion strains, locus YML032C, strain rad52, stronger effect = lower value 1.01 | S. cerevisiae deletion strains, locus YML120C, strain ndi1, stronger effect = lower value 1.01 | S. cerevisiae deletion strains, locus YML124C, strain tub3, stronger effect = lower value 0.994 | S. cerevisiae deletion strains, locus YMR058W, strain fet3, stronger effect = lower value 0.999 | S. cerevisiae deletion strains, locus YMR078C, strain ctf18, stronger effect = lower value 1 | S. cerevisiae deletion strains, locus YMR125W, strain sto1, stronger effect = lower value 0.984 | S. cerevisiae deletion strains, locus YMR129W, stronger effect = lower value 0.992 | S. cerevisiae deletion strains, locus YMR205C, strain PFK2, stronger effect = lower value 1.01 | S. cerevisiae deletion strains, locus YMR223W, strain ubp8, stronger effect = lower value 1.02 | S. cerevisiae deletion strains, locus YMR231W, strain pep5, stronger effect = lower value 0.99 | S. cerevisiae deletion strains, locus YMR263W, strain SAP30, stronger effect = lower value 0.994 | S. cerevisiae deletion strains, locus YMR307W, strain GAS1, stronger effect = lower value 1.09 | S. cerevisiae deletion strains, locus YNL067W, strain RPL9B, stronger effect = lower value 0.997 | S. cerevisiae deletion strains, locus YNL071W, strain lat1, stronger effect = lower value 0.995 | S. cerevisiae deletion strains, locus YNL128W, strain TEP1, stronger effect = lower value 0.99 | S. cerevisiae deletion strains, locus YNL153C, strain GIM3, stronger effect = lower value 0.978 | S. cerevisiae deletion strains, locus YNL183C, strain NPR1, stronger effect = lower value 0.987 | S. cerevisiae deletion strains, locus YNL209W, strain ssb2, stronger effect = lower value 0.979 | S. cerevisiae deletion strains, locus YNL233W, strain BNI4, stronger effect = lower value 0.992 | S. cerevisiae deletion strains, locus YNL248C, strain rpa49, stronger effect = lower value 0.978 | S. cerevisiae deletion strains, locus YNL250W, strain rad50, stronger effect = lower value 0.995 | S. cerevisiae deletion strains, locus YNL271C, strain bni1, stronger effect = lower value 1 | S. cerevisiae deletion strains, locus YNL298W, strain CLA4, stronger effect = lower value 1.02 | S. cerevisiae deletion strains, locus YNL307C, strain MCK1, stronger effect = lower value 1.02 | S. cerevisiae deletion strains, locus YNL322C, strain KRE1 (second series), stronger effect = lower value 0.996 | S. cerevisiae deletion strains, locus YNL322C, strain KRE1, stronger effect = lower value 1.01 | S. cerevisiae deletion strains, locus YNR049C, strain mso1, stronger effect = lower value 1 | S. cerevisiae deletion strains, locus YNR052C, strain pop2, stronger effect = lower value 1.01 | S. cerevisiae deletion strains, locus YOL006C, strain TOP1, stronger effect = lower value 0.996 | S. cerevisiae deletion strains, locus YOL012C, strain htz1 0.744 | S. cerevisiae deletion strains, locus YOL147C, strain pex11, stronger effect = lower value 1 | S. cerevisiae deletion strains, locus YOR001W, strain rrp6, stronger effect = lower value 0.993 | S. cerevisiae deletion strains, locus YOR061W, strain CKA2, stronger effect = lower value 1 | S. cerevisiae deletion strains, locus YOR069W, strain VPS5, stronger effect = lower value 1.01 | S. cerevisiae deletion strains, locus YOR070C, strain gyp1, stronger effect = lower value 0.984 | S. cerevisiae deletion strains, locus YOR080W, strain dia2, stronger effect = lower value 1.01 | S. cerevisiae deletion strains, locus YOR083W, strain WHI5, stronger effect = lower value 0.996 | S. cerevisiae deletion strains, locus YOR106W, strain vam3, stronger effect = lower value 0.99 | S. cerevisiae deletion strains, locus YOR136W, strain idh2, stronger effect = lower value 1 | S. cerevisiae deletion strains, locus YOR144C, strain elg1, stronger effect = lower value 1 | S. cerevisiae deletion strains, locus YOR184W, strain ser1, stronger effect = lower value 1.04 | S. cerevisiae deletion strains, locus YOR231W, strain MKK1, stronger effect = lower value 0.991 | S. cerevisiae deletion strains, locus YOR265W, strain rbl2, stronger effect = lower value 1.01 | S. cerevisiae deletion strains, locus YOR270C, strain vph1, stronger effect = lower value 0.971 | S. cerevisiae deletion strains, locus YOR290C, strain snf2, stronger effect = lower value 1.01 | S. cerevisiae deletion strains, locus YOR316C, strain cot1, stronger effect = lower value 1.01 | S. cerevisiae deletion strains, locus YPL051W, strain arl3, stronger effect = lower value 0.994 | S. cerevisiae deletion strains, locus YPL055C, strain LGE1, stronger effect = lower value 0.973 | S. cerevisiae deletion strains, locus YPL078C, strain atp4, stronger effect = lower value 1.01 | S. cerevisiae deletion strains, locus YPL106C, strain sse1, stronger effect = lower value 0.901 | S. cerevisiae deletion strains, locus YPL240C, strain hsp82, stronger effect = lower value 0.988 | S. cerevisiae deletion strains, locus YPL241C, strain CIN2, stronger effect = lower value 1 | S. cerevisiae deletion strains, locus YPL256C, strain CLN2, stronger effect = lower value 1 | S. cerevisiae deletion strains, locus YPR119W, strain clb2, stronger effect = lower value 0.995 | S. cerevisiae deletion strains, locus YPR141C, strain kar3, stronger effect = lower value 1 | S. cerevisiae deletion strains, locus YPR163C, strain tif3, stronger effect = lower value 0.989 | S. cerevisiae deletion strains, locus YPR167C, strain met16, stronger effect = lower value 1 | S. cerevisiae deletion strains, strain wtn01, stronger effect = lower value 1 | S. cerevisiae strains, strain wild type, stronger effect = lower value 1.01
